Experimental data reported in PubChem BioAssay.
Calls of active or inactive are those of the source. Unless noted, the rule behind the calls is not given here.

Tests used:
[1] = compounds binding Alexa647 anti-His antibody – biochemical, small-molecule microarray, 635 nm fluorescence, artefact control for SMM control protein annotation, primary screen (AID 1128); settings: higher = more signal;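 note: score merges feature fluorescence with signal-to-noise for each printed compound spot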
[2] = test system: Human papillomavirus type 1a E7 protein (residues 1-88); experiment: HPV1a E7 small-molecule binders, primary screen, biochemical, small-molecule microarray, residues 1-88, 635 nm (AID 1129); settings: small-molecule microarray binding, fluorescence 635 nm; higher = more signal
[3] = molecular target: Focal adhesion kinase 1 (Homo sapiens) (UniProt Q05397); experiment: PTK2 protein binding on printed compound slides – biochemical, small-molecule microarray, 635/667 nm fluorescence, BSA, DTT, primary screen (AID 1130); settings: 635 nm fluorescence, higher = more signal;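 note: composite of spot emission at 667 nm and signal to noise over triplicate slides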
[4] = test system: Fibrinogen (Alexa647-labelled); experiment: Alexa647-fibrinogen binding to printed small molecules – biochemical, small-molecule microarray, 635/667 nm fluorescence, artefact control for SMM control-protein annotation, profiling panel (AID 1131); settings: fibrinogen-A647 binding fluorescence, higher = more signal;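 note: z-score merges 667 nm fluorescence with per-spot signal-to-noise over triplicate slides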
[5] = molecular target: Follistatin (Homo sapiens) (UniProt P19883); experiment: FST protein binding to printed compounds – biochemical, small-molecule microarray, 635/667 nm fluorescence, primary screen (AID 1132); settings: 635 nm fluorescence, higher = more signal
[6] = molecular target: Fibroblast growth factor 2 (Homo sapiens) (UniProt P09038); experiment: basic fibroblast growth factor binding to printed compounds – biochemical, small-molecule microarray, 635/667 nm fluorescence, primary screen (AID 1133); settings: FGF2, fluorescence 635/667, higher = more signal
[7] = JC-1 mitochondrial potential readout, lung cancer cells – cell-based, A549, JC-1 fluorescence, basal, 24 h, 100 nL, profiling panel (AID 1138); settings: higher = more signal;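 note: A549 lung adenocarcinoma cells under basal conditions with no added stimulus; test concentration not given here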
Lefty1 = Lefty1 protein binding to printed compounds – biochemical, small-molecule microarray, 635/667 nm fluorescence, primary screen (AID 1139); settings: fluorescence 635/667, higher = more signal
[8] = test system: wheat germ agglutinin (Triticum aestivum), Alexa647-labelled; experiment: Alexa647-WGA lectin binding to printed small molecules – biochemical, small-molecule microarray, 635/667 nm fluorescence, artefact control for SMM control-protein annotation, profiling panel (AID 1140); settings: WGA-A647 binding, 635 nm fluorescence, higher = more signal;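 note: score merges 667 nm feature emission with signal to noise over triplicate slides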
[9] = molecular target: Luciferin 4-monooxygenase (Photinus pyralis) (UniProt P08659); experiment: inhibition of purified Photinus pyralis luciferase – biochemical, luminescence, purified enzyme, 2006 set, primary screen (AID 1141); settings: purified firefly luciferase, SteadyGlo luminescence, 30 min; higher = more signal, called active from +8 up or from −8 down;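 note: cell-free assay with purified firefly luciferase at 100 ng per well in PBS; test concentration not given here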
[10] = test system: Wnt5a (protein binding on small-molecule microarray); experiment: small molecules binding Wnt5a protein – biophysical, small-molecule microarray, 635/667 nm fluorescence, primary screen (AID 1142); settings: 635 nm fluorescence, higher = more signal;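 note: fluorescence read at 667 nm with signal to noise per printed feature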
[11] = ATP-based viability of Huh7 replicon cells – cell-based, CellTiter-Glo luminescence, basal, 48 h, cytotoxicity control for HCV replication inhibitor project, primary screen (AID 1143); settings: higher = more signal, called active from +8 up or from −8 down;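 note: Huh7 hepatoma cells carrying a hepatitis C replication reporter with no stimulus; test concentration not given here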
[12] = Pseudomonas biofilm growth suppression – PAO1 strain, BacTiter-Glo luminescence, LB-PBS, primary screen (AID 1144); settings: P. aeruginosa PAO1 biofilm, 12 h, higher = more signal
[13] = basal CRE-LacZ reporter activity in PC12 – cell-based, unstimulated, primary screen (AID 1145); settings: no forskolin, luminescence, 4.5 h, higher = more signal, called active from +8 up or from −8 down
[14] = forskolin-driven CRE-LacZ activity in PC12 – cell-based, CRE-LacZ reporter, forskolin-stimulated, primary screen (AID 1146); settings: luminescence, 4.5 h, higher = more signal, called active from +8 up or from −8 down;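 note: PC12 cells with 6xCRE LacZ reporter stimulated by forskolin 10 µM; beta-galactosidase reporter signal reflecting CREB driven transcription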
[15] = molecular target: Streptavidin (Streptomyces avidinii) (UniProt P22629); experiment: compounds binding control protein streptavidin – biophysical, small-molecule microarray, 635/667 nm fluorescence, artefact control for SMM compound annotation, primary screen (AID 1147); settings: higher = more signal;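 note: signal reflects streptavidin binding to arrayed compounds as a control protein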
[16] = probe aInhba binding on compound microarray – biochemical, small-molecule microarray, 635/667 nm fluorescence, primary screen (AID 1148); settings: higher = more signal;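 note: score merges 667nm spot fluorescence with signal-to-noise for antibody binding to printed compounds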
Torsin-1A (Homo sapiens) [17] = molecular target: Torsin-1A (Homo sapiens) (UniProt O14656); experiment: TOR1A wild-type binding on microarray – cell lysate, small-molecule microarray, lysate, 635/667 nm, primary screen (AID 1149); settings: COS7 hTOR1A-WT lysate, 635 nm fluorescence, higher = more signal
Torsin-1A (Homo sapiens) [18] = molecular target: Torsin-1A (Homo sapiens) (UniProt O14656); experiment: torsin A mutant lysate binding on microarrays – cell lysate, small-molecule microarray, COS7 lysate, 635/667 nm fluorescence, primary screen (AID 1150); settings: COS7 hTOR1A mutant lysate, 635 nm fluorescence, higher = more signal;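 note: score pools 667 nm emission and signal to noise measuring lysate protein binding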
[19] = test system: Sonic hedgehog protein (Shh); experiment: Sonic hedgehog microarray binding compounds – biochemical, small-molecule microarray, 635/667 nm fluorescence, primary screen (AID 1151); settings: 635 nm fluorescence, higher = more signal;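 note: Shh protein binding to compounds spotted on small-molecule microarray slides; score combines spot fluorescence intensity with signal-to-noise across triplicate slides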

Chain of Streptavidin (Streptomyces avidinii) (P22629 whole entry, looked up): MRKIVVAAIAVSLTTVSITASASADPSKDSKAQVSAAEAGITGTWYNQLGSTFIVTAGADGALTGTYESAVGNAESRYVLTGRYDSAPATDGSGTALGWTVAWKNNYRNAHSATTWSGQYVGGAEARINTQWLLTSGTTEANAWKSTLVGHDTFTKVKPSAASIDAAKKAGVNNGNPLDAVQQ
Chain of Fibroblast growth factor 2 (Homo sapiens) (P09038 whole entry, looked up): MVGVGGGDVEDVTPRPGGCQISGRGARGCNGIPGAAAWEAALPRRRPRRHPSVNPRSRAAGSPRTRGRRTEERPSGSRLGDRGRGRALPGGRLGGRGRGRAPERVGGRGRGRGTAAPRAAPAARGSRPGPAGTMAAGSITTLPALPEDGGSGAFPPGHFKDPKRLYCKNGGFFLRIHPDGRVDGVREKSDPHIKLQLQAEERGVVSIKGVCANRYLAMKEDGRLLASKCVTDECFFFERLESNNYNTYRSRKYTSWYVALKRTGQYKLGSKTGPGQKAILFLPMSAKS
Chain of Follistatin (Homo sapiens) (P19883 whole entry, looked up): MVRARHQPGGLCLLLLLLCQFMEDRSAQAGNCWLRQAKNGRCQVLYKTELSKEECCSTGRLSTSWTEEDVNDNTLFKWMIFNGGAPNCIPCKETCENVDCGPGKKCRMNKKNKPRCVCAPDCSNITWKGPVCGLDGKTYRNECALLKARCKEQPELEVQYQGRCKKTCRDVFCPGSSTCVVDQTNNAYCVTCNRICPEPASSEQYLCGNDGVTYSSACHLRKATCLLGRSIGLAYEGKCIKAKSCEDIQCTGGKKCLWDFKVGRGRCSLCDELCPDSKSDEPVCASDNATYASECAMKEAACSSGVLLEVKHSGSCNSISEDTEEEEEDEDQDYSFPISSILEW
Chain of Luciferin 4-monooxygenase (Photinus pyralis) (P08659 whole entry, looked up): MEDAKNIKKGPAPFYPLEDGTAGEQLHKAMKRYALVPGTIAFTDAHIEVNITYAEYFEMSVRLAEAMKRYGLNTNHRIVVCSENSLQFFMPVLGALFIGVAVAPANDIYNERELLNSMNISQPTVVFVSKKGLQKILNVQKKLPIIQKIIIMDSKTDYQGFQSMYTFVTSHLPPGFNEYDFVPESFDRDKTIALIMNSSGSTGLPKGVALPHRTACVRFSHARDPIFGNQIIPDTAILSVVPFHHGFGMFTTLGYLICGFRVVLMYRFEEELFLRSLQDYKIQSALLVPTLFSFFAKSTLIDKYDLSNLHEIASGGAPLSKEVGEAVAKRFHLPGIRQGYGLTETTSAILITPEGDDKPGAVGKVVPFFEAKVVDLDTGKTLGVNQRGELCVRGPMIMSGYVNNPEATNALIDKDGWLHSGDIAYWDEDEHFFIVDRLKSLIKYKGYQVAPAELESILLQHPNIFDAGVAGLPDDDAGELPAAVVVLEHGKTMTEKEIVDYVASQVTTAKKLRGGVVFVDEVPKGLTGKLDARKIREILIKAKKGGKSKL
Chain of Focal adhesion kinase 1 (Homo sapiens) (Q05397 whole entry, looked up): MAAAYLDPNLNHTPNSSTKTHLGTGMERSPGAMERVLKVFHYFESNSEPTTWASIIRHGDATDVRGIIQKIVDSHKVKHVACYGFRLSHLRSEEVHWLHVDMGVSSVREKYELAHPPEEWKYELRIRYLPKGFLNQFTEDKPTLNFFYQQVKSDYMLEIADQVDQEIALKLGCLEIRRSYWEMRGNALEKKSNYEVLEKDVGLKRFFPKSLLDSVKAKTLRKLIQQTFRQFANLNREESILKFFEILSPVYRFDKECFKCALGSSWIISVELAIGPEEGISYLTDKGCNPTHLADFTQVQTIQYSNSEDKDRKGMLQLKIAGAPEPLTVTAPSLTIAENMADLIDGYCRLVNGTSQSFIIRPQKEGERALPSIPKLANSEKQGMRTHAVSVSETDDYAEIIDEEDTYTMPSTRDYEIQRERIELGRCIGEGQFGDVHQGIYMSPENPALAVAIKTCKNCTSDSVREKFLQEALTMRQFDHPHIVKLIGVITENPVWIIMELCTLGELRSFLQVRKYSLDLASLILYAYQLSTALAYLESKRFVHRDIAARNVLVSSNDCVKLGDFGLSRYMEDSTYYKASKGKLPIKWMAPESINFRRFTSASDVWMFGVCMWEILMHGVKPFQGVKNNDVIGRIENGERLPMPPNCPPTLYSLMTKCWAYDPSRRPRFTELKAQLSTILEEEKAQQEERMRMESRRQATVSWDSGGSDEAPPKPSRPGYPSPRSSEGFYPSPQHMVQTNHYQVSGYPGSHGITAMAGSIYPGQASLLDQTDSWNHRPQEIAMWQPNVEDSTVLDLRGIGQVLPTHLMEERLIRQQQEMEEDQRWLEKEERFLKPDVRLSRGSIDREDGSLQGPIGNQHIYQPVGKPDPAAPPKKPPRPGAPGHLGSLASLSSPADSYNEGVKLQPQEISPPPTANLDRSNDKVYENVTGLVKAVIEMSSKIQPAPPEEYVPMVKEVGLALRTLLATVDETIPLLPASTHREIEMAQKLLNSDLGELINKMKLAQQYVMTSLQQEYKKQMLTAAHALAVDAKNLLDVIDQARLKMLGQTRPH
Chain of Torsin-1A (Homo sapiens) (O14656 whole entry, looked up): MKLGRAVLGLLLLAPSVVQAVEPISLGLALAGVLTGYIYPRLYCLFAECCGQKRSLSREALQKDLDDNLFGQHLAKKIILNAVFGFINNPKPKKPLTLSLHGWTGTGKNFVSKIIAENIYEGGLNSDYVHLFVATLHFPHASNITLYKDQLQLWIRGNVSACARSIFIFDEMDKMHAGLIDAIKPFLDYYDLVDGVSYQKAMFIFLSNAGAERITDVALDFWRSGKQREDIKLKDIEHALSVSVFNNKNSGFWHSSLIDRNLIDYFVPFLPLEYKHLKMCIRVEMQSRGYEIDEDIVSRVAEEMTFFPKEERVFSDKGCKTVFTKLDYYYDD

SMILES	composite z-score [1]	composite z-score [2]	composite z-score [3]	composite z-score [4]	composite z-score [5]	composite z-score [6]	z-score [7]	composite z-score (Lefty1)	composite z-score [8]	z-score [9]	composite z-score [10]	z-score [11]	z-score [12]	z-score [13]	z-score [14]	composite z-score [15]	composite z-score [16]	composite z-score (Torsin-1A (Homo sapiens) [17])	composite z-score (Torsin-1A (Homo sapiens) [18])	composite z-score [19]
COc1ccccc1CN1C(=O)c2ccccc2[C@@H](C(=O)NCC(F)(F)F)[C@@H]1c1ccc(CO)cc1	0.218	0.993	0.391	0.532	1.06	1.05	1.13	1.13	0.185	0.806 (inactive)	0.324	-1.92 (inactive)	-1.6 (inactive)	0.504 (inactive)	-1.28 (inactive)	0.299	0.16	0.156	0.336	1.92
N#Cc1ccc(NN2C(C(O)c3cc(C(F)(F)F)cc(C(F)(F)F)c3)C=CC3C(=O)N(c4ccccc4)C(=O)C32)cc1 (stereo not given)	0.94	1.17	0.756	0.932	1.11	-0.477	0.277	0.265	1.16	-0.514 (inactive)	0.261	-2.24 (inactive)	-0.875 (inactive)	0.822 (inactive)	-0.389 (inactive)	1.39	0.231	1.43	1.06	-0.0099
CO[C@H]1O[C@H](CO)[C@@H](OC(=O)Nc2ccc(C#N)cc2)[C@H](OC(=O)c2cc3ccccc3[nH]2)[C@H]1OC(=O)c1cc2ccccc2[nH]1	2.87	1.18	0.831	0.787	0.491	1.33	0.71	0.421	0.955	-2.01 (inactive)	0.436	-3.88 (inactive)	-2.05 (inactive)	0.484 (inactive)	-1.03 (inactive)	0.779	-0.0011	0.91	1.36	0.746
CC(CCC(=O)OC[C@H]1O[C@H](C#Cc2ccccc2)C=C[C@@H]1Oc1ccc(C)cc1)=NOC[C@@H](O)COCc1ccco1	-1.01	-0.569	-1.1	-2.18	-2.24	-3.21	-0.718	-2.17	-0.452	-0.889 (inactive)	-1.52	-0.204 (inactive)	-0.128 (inactive)	3.74 (inactive)	1.9 (inactive)	-1.78	-0.446	-6.37	-5.2	-2.43
CCCNC(=O)OC[C@H]1O[C@H](CCON=C[C@@H](OC)[C@H](C)C=CCC(=O)OC)C=C[C@@H]1Oc1ccc(OC)cc1	2.2	-0.0259	-0.0322	0.325	0.0998	0.109	0.139	0.548	0.183	-0.276 (inactive)	-0.0615	-0.444 (inactive)	1.18 (inactive)	3.46 (inactive)	0.963 (inactive)	-0.351	-0.206	0.525	0.422	1.05
COCCNC(=O)OCC1CCCC2(CC(OC(=O)NCCc3ccc(F)cc3)CC(CCC(=O)N[C@@H](C)C(=O)OC)O2)O1 (stereo not given in full)	1	1.12	0.104	0.895	1.26	1.18	1.28	0.969	0.618	0.349 (inactive)	0.156	-0.126 (inactive)	0.252 (inactive)	0.374 (inactive)	-0.448 (inactive)	0.753	-0.128	0.267	-0.0343	1.09
COCCCNC(=O)[C@@]1(Sc2ccc(C)cc2)CC(=O)N(Cc2ccccc2)[C@@H]1c1ccc(CO)cc1I	0.101	0.264	-0.303	-0.154	-0.191	-0.376	1.63	-1.13	-0.308	-0.848 (inactive)	0.129	-1.25 (inactive)	0.501 (inactive)	-0.232 (inactive)	1.48 (inactive)	-0.684	0.106	0.234	0.0773	-0.772
COCCOC(=O)N1C(=O)[C@@]2(c3ccccc31)[C@H](C(N)=O)[C@H]1C(=O)O[C@H](c3ccccc3)[C@H](c3ccccc3)N1[C@@H]2c1ccccc1OCCO	2.57	1.08	0.29	0.882	1.3	0.894	0.431	0.533	0.98	-1.25 (inactive)	0.491	-4.01 (inactive)	1.67 (inactive)	0.362 (inactive)	0.406 (inactive)	0.662	0.126	0.918	0.815	1.19
CN1C(=O)C2C(C1=O)C1C=C(CCCO)C2C(c2ccc(CN3CCCC3)cc2)N1C (stereo not given)	-0.0122	-0.329	0.0551	-1.58	-0.227	-0.052	-1.01	-0.0306	-0.236	0.53 (inactive)	-0.205	-0.202 (inactive)	0.675 (inactive)	-0.0743 (inactive)	-0.436 (inactive)	-0.383	-0.157	0.33	-0.287	0.207
CC(C)=C1C(=O)C(c2ccccc2)=C2CN3C(=O)N(CCc4ccccc4)C(=O)[C@]3(Cc3ccc(F)cc3)[C@H]21	1.59	-0.205	-0.0639	-1.43	-0.968	-0.412	1.27	-1.2	0.338	0.98 (inactive)	-0.506	-0.934 (inactive)	-0.00959 (inactive)	0.576 (inactive)	1.73 (inactive)	0.0452	0.205	-2.38	-1.7	-1.74
